IP6K1 inh: blocks human inositol hexakisphosphate kinase 1; Q92551; hit rate 0.81% among 140,000; IP6K1 kinase, ADP-Glo luminescence, 2 h; active compounds read low; activity change, % (series mostly up to about 58 µM); in the data active = activity change below about -25%; note: % is set by controls: 0 for no effect and ±100 for the full control effect
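ADP-Glo luminescence measures ADP made by human IP6K1 during a 2 h RT reaction with ATP/IP6 (mix at 1.3 mM/130 uM); top library doses 57.5 and 19.1 uM final.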
KDM5B inhibitor: KDM5B demethylase inhibition | Q9UGL1 | KDM5B demethylase, FDH-coupled NADH fluorescence (FDH is formaldehyde dehydrogenase) | Potency, µM (top dose mostly 57.7 µM), most hits filed as inhibitors | hit rate 2.6% among 220,000; note: potency is the fitted concentration of half-maximal effect; 0% is about no effect; nearly all actives have a fitted effect of over 70% in size
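Measured: NADH fluorescence change, 30 min, RT. System: KDM5BΔAP 200 nM final, H3K4me3 peptide, α-KG, Fe(II), ascorbate, NAD⁺ plus FDH, pH 7.5 HEPES. Compounds: titrated, 10 min pre-incubation with enzyme.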
SNCA expr inh: reduces expression of the alpha-synuclein gene; HEK-293 SNCA-luciferase knock-in, luminescence, 24 h; Potency, µM (top dose mostly 57.2 µM), for inactives: at the highest dose activity change, negative = inhibition, most hits filed as inhibitors; hit rate 0.17% among 140,000; AID 1671194;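 note: potency is the fitted concentration of half-maximal effect; plate controls were DMSO cells for no effect and cell-free wells for full effect; nearly all actives have a fitted effect of over 45% in size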
SNCA viab count: reduces viability of HEK-293 SNCA reporter cells. AID 1671193. HEK-293-SNCA-luc viability, GF-AFC fluorescence, 24 h. Potency, µM (doses to about 57.1 µM), for inactives: at the top dose activity change, negative = cytotoxicity, usual class: cytotoxic. hit rate 0.12% among 150,000;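 note: potency is the fitted concentration of half-maximal effect; 0% = DMSO-treated cells and -100% = medium-only wells without cells; nearly all actives have a fitted effect of over 30% in size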
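Cytotoxicity counterscreen: after 24 h compound treatment of genome-edited SNCA-luciferase HEK-293 cells, live-cell protease substrate GF-AFC read by fluorescence after 30 min; activity scaled between DMSO (0%) and medium-only (-100%), curves Hill-fitted.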
* = called active by the depositor; i = inactive; ? = inconclusive; . = no result shown; ! = a repeat was not active; [ ] = remark or other dose. In the library only some 2.8% were active in any assay of this set; here they are far more common. Unless noted, calls come from the whole dose curve; as a rule, active = well fitted curve in the direction sought with a large enough effect; inconclusive = small, poorly fitted or top-dose-only effect, or another doubt; inactive = no such curve, though single readings can be large; an effect the other way counts as inactive or inconclusive.

SMILES	IP6K1 inh	KDM5B inhibitor	SNCA expr inh	SNCA viab count
CC(C)CNC(=O)C(C)(C)Oc1nn(C(C)C)c2ccc(CN3CCOCC3)cc12	3	35µM*	8%[87.6 µM]	-15%[87.6 µM]
COCC(=O)N[C@H]1CO[C@H]2[C@@H]1OC[C@@H]2Nc1nccc(-c2cccc(C#N)c2)n1	-11	?	2%[87.6 µM]	2%[87.6 µM]
C#CCN(Cc1ccc(C)cc1)C(=O)C1CCCN(C(=O)CC)C1 (stereo not drawn)	.	i	.	.
CCc1noc(-c2cccn3c(CNC(=O)c4cc5ccccc5[nH]4)nnc23)n1	17	?	66%	-7%
O=C(c1ccc(F)cc1)N1CCN(c2ccc3nnc(-c4ccccc4)n3n2)CC1	2	.	.	.
CCOc1ccccc1C(=O)N1CCC2(CC1)CN(c1ncccn1)CC2CO (stereo not drawn)	7	32µM*	22%	-12%
Cc1oc(-c2cccs2)nc1CN1CCCC(c2ccn[nH]2)C1 (stereo not drawn)	3	28µM*	6%	-8%
COc1ccc(C(=O)Nc2ccnn2Cc2ccco2)cc1S(=O)(=O)N1CCCC1	.	i	.	.
COc1ccc(OCC(O)CN2CCC(=O)N(Cc3ccccc3)Cc3ccccc32)cc1 (stereo not drawn)	-4	.	.	.
CN(C)S(=O)(=O)c1ccc(=O)n(Cc2ncc(-c3ccc(Cl)cc3)o2)c1	.	i	.	.
CC1(C(=O)N2CCOCC2)CN(Cc2ccccc2)Cc2ccc(Nc3ccccc3)nc21 (stereo not drawn)	-5	28µM*	-26%	-25%
CN(C(=O)CSc1nnc(-c2cccs2)n1N)C1CCCCC1	.	i	.	.
COc1ccnc(-c2nnc3ccc(N4CCc5ccccc5CC4)nn23)c1	-22	32µM*	-16%[87.6 µM]	-24%[87.6 µM]
O=C(Nc1ccc(Cl)cc1Cl)c1cnn2ncccc12	0	35µM*	14%[87.6 µM]	7%[87.6 µM]
CC(C)C(=O)NCC1CN(Cc2ccccc2)C(=O)c2c(ccnc2-c2ccc(OCC(=O)O)cc2)O1 (stereo not drawn)	7	?	2.8µM*	?
COC(=O)[C@@H]1Cc2ncn(Cc3ccc(OC)cc3)c2CN1S(=O)(=O)c1cccc2c(N(C)C)cccc12	22	18µM*	-7%	-2%
COc1cc2nc(N3CCC(N4CCCCC4)CC3)nc(NC3CCCCCC3)c2cc1OC	14	.	.	24µM*
CCNc1ncc(C(=O)N2CCN(CCCCOC)CC2)cn1	-11	25µM*	11%	1%
COC(=O)[C@@H]1Cc2c([nH]c3ccccc23)[C@H]2C[C@@H](NCCN(C)C)C[C@@H](c3ccc(F)cc3)N21	3	25µM*	-10%	-17%
COc1ccc(CCNC(=O)c2ccc3nc(C)cn3c2)cc1	20	28µM*	5%	5%
CN(C)C[C@@H]1CN(c2ncccn2)C[C@H]1NS(=O)(=O)Cc1ccc(F)cc1	8	25µM*	-2%	-4%
Nc1cccn2nc(C3CCC3)nc12	12	18µM*	-3%	10%
CC(C)CCN1CCNC(=O)C1CC(=O)N(Cc1cnn(C)c1)C1CC1 (stereo not drawn)	-6	16µM*	-10%	-4%
CCCc1noc(-c2cccn3c(CNC(=O)c4ccc(Cl)cc4)nnc23)n1	12	?	1%	-11%
COc1ccc2c3c1CN(C)CC3=CC(C)(C)CO2	5	.	.	.
SMILES	IP6K1 inh	KDM5B inhibitor	SNCA expr inh	SNCA viab count
CS(=O)(=O)N1C[C@H]2CCN(C(=O)c3ccc4[nH]ccc4c3)C[C@H]21	11	i	14%	1%[12.5 µM]
COc1ccccc1-c1nc2nccc(-c3cc(OC)c(OC)c(OC)c3)n2n1	7	25µM*	32%	6%
O=C1c2cc(N3CCOCC3)nc(-c3ccccc3F)c2CN1CC(F)(F)F	5	32µM*	-8%[87.6 µM]	-10%[87.6 µM]
C=C(C)CNC(=O)CC1COc2ccc(C(=O)NCCOC)cc2N1C (stereo not drawn)	1	?	6%	-3%
CN1CCN(c2ccc(-c3nccc4c(=O)cc(N5CCOCC5)oc34)cn2)CC1	-17	?	33%[87.6 µM]	-22%[87.6 µM]
Cc1cc(C)n(-c2cccc(CN3CCN(C4CCNC4)CC3)c2)n1 (stereo not drawn)	9	?	1%	-3%
COc1ccc(F)cc1-c1ccc(CN2CCCCC2C(=O)N2CCN(c3ncccn3)CC2)cc1 (stereo not drawn)	-7	.	.	.
O=C(Nc1ccc(F)cc1F)C1(CCO)CCN(c2ncccn2)C1 (stereo not drawn)	12	25µM*	-2%	6%
Cc1ccc(NC(=O)c2ccc(Cn3ccn4nc5c(c4c3=O)CCCC5)cc2)cc1C	36	25µM*	57%	-8%
CC(N)c1ccc(C(=O)O)o1 (stereo not drawn)	.	i	.	.
CN(C)CCN(Cc1ccc(-c2ccc(CNCCc3ccccc3)cc2)cc1)C(=O)CCC1CCCC1	3	.	.	19µM*
Cc1ccc2c(C(=O)NCc3ccc(Cl)cc3Cl)cnn2c1	-2	?	146%[87.6 µM]	0%[87.6 µM]
CCCCOc1ccc(-c2nc(C3CC(=O)N(c4ccc(OC)cc4)C3)no2)cc1 (stereo not drawn)	-2	?	23%	6%
Cc1ccc(-c2nc3cnccn3c2NCCC(=O)NCc2ccco2)cc1	1	28µM*	?	?
CCCN(CCC)Cc1ccc(C(=O)NCc2c(C)noc2C)cc1	10	28µM*	8%	26%
CCOc1ccc(-c2ccnc(N3CCNC(C)C3)n2)cc1C(=O)O (stereo not drawn)	4	28µM*	?	3%
CCN1CCN(c2nc3ncn(CC(=O)Nc4ccc(F)c(C)c4)c(=O)c3s2)CC1	.	i	.	.
O=C(c1ccc(-n2cnnn2)cc1O)N1CCCC(CCc2ccc(F)cc2)C1 (stereo not drawn)	7	i	?	-9%
O=C1CC(c2noc(-c3ccc(F)cc3)n2)CN1c1ccc(Cl)cc1 (stereo not drawn)	15	?	31%	11%
N#CC1(C(N)=O)C(c2ccccc2Cl)C1(C#N)C(N)=O (stereo not drawn)	.	i	.	.
CC(Sc1nnc(Nc2cccc(Cl)c2)s1)C(=O)N(C)c1ccccc1 (stereo not drawn)	.	i	.	.
Cn1ccc2c(C(=O)NCc3cccnc3)nc(-c3cccnc3)cc21	20	i	-4%[87.6 µM]	-6%[87.6 µM]
O=C(Nc1cccc(F)c1)N1C[C@@H]2C[C@H](C1)c1ccc(-c3cccc(C(F)(F)F)c3)c(=O)n1C2	10	28µM*	30%	7%
COc1ccc(-c2cc(-c3ccc4cn[nH]c4c3)cn3cncc23)cn1	-8	10µM*	?	-7%[87.6 µM]
CC(Cc1ccncc1)Nc1nccc(-c2cnn(-c3ccccc3F)c2)n1 (stereo not drawn)	9	28µM*	-16%	-24%
SMILES	IP6K1 inh	KDM5B inhibitor	SNCA expr inh	SNCA viab count
COc1cccc(-c2nc3cnccn3c2NCCC(=O)NC2CCCCCC2)c1	2	28µM*	19%	?
C=CC(=O)Nc1cccc(Oc2nc(Nc3ccc(N4CCN(C)CC4)cc3)ncc2Cl)c1	37	.	9%	3µM*!
CC(C)S(=O)(=O)N1CC(Oc2ccc(-c3noc(-c4cccnc4)n3)cc2)C1	-10	28µM*	15%	-29%
O=c1c2nc(-c3ccccc3)ccc2ncn1Cc1ccccn1	18	40µM*	-19%[87.6 µM]	-5%[87.6 µM]
C[N+](C)(N)Cc1ccccc1	.	i	.	.
COc1cccc(C(=O)NCc2ccc(C)cc2)c1	.	i	.	.
CNC(=O)CCn1ncc2cc(OCc3ccccc3-c3ccc(F)c(Cl)c3)ccc21	-2	?	?	?

From PubChem
